Screens from PubChem.
Sampled rows, rich in hits. Any-hit rate of the full collection: about 19%.
KB-3-1 cytotox: qHTS assay for MDR1-selective chemotherapeutics: Primary screen using the parental adenocarcinoma cell KB-3-1. AID 1347075, 2019. actives 1.4% (n = 400,000). Potency, µM (top dose mostly 46.1 µM), most hits filed as cytotoxic. KB-3-1 viability, CellTiter-Glo ATP luminescence, 72 h; also: nearly all actives have a fitted effect of over 60% in size
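72 h, 37 °C compound treatment of KB-3-1 parental cells; CellTiter-Glo added, 10 min, luminescence read. Data corrected against DMSO-only plates and normalized before curve fitting.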
KB-V1 cytotox: qHTS assay for MDR1-selective chemotherapeutics: Primary screen using the drug-selected MDR subline cells KB-V1. KB-V1 MDR cells viability, CellTiter-Glo, 72 h. Potency, µM (top dose mostly 46.1 µM), hits mostly cytotoxic. actives 3.4% (n = 400,000); also: nearly all actives have a fitted effect of over 60% in size
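Readout: CellTiter-Glo luminescence, 10 min after addition. Cells: KB-V1 MDR subline, 72 h at 37 degrees C with compound. Analysis: corrected, normalized data fitted to concentration-effect curves.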
HT1080-NT tox: qHTS for induction of synthetic lethality in tumor cells producing 2HG: qHTS for the HT-1080-NT fibrosarcoma cell line; HT-1080-NT fibrosarcoma viability, CellTiter-Glo ATP luminescence, 48 h; Potency, µM (series often up to 46.1 µM), usual class: cytotoxic; actives 1.6% (n = 360,000);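 also: NT is the 2HG producing partner of a matched IDH1 knockdown line; nearly all actives have a fitted effect of over 55% in size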
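Fibrosarcoma NT cells, 750 per well in 5% FBS RPMI, were exposed to compound for 48 hours. Viability: CellTiter-Glo luminescence.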
HT1080 IDH1KD tx: qHTS for induction of synthetic lethality in tumor cells producing 2HG: qHTS for the HT-1080-IDH1KD cell line; HT-1080 IDH1 knockdown viability, ATP luminescence, 48 h; actives 2% (n = 360,000); Potency, µM (titrated, usually from 46.1 µM), most hits filed as cytotoxic
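After a 2 h attachment period, IDH1KD HT-1080 cells took pin-transferred compound for 48 h at 37 °C; ATP-based luminescence after 10 min room-temperature reagent incubation reported viability.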
TDP1 cell CPT: qHTS for Inhibitors of human tyrosyl-DNA phosphodiesterase 1 (TDP1): qHTS in cells in presence of CPT | chicken DT40 Tdp1-/-;hTDP1 cells + 20 nM CPT, ATP luminescence, 48 h | Potency, µM (highest dose often 46.2 µM), most hits filed as inhibitors | actives 12% (n = 420,000) | AID 686979, 2013; also: nearly all actives have a fitted effect of over 55% in size
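Chicken DT40 Tdp1-/- cells stably complemented with human TDP1 were seeded at 400 cells/well in medium containing 20 nM camptothecin, exposed to pin-transferred compounds, and grown at 37 °C for at least 48 hr. Viability was read as ATP luminescence.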
TDP1 cell noCPT: qHTS for Inhibitors of human tyrosyl-DNA phosphodiesterase 1 (TDP1): qHTS in cells in absence of CPT | DT40 Tdp1-/- hTDP1 cells, no CPT, ATP luminescence, 48 h | Potency, µM (top dose mostly 46.2 µM), usual class: inhibitors | actives 15% (n = 420,000) | AID 686978, 2013; also: nearly all actives have a fitted effect of over 55% in size
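Growth of hTDP1-complemented DT40 Tdp1-knockout cells is measured by ATP luminescence after at least 48 hr compound exposure at 37 °C, with DMSO substituting for the 20 nM CPT used in the parallel screen.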
A number is an active result; n = inactive; u = inconclusive; x = no result shown; [ ] = dose if it differs, or a comment. Calls follow the shape of the dose curve; as a rule, active = well fitted curve in the direction sought with a large enough effect; inconclusive = small, poorly fitted or top-dose-only effect, or another doubt; inactive = no such curve, though single readings can be large; an effect the other way counts as inactive or inconclusive.

SMILES | KB-3-1 cytotox | KB-V1 cytotox | HT1080-NT tox | HT1080 IDH1KD tx | TDP1 cell CPT | TDP1 cell noCPT
COc1ccc(NC(=O)COC(=O)c2cc3c(s2)CCC3)cc1 | n | n | n | n | 16.4µM | u
Cc1ccc(S(=O)(=O)N2CCCCC2c2cccnc2)c(C)c1C (stereo not drawn) | u | 16µM | n | n | u | 23µM
CCCc1nc(NC2CCCCC2)c(C#N)c2c1COC(C)(C)C2 | n | n | n | n[9.24 µM] | 18µM | 29µM
CCOCCCNC(=O)CN1C(=O)/C(=C\c2ccc(C)cc2)Sc2ccccc21 | n | 4.61µM | n | n | 20.6µM | u
Cc1ccc(S(=O)(=O)Oc2ccc(N3C(=O)C4C5CCC(C5)C4C3=O)cc2)cc1 (stereo not drawn) | n | n | n | n | 4.11µM | 23.1µM
CC(NC(=O)Cc1ccc(-c2ccccc2)cc1)c1ccccc1 (stereo not drawn) | u | u | n | n | 25.9µM | u
COc1cc(C(=O)NC2CCN(C)CC2)ccc1Nc1ncc2c(n1)N(C1CCCCC1)CCC(=O)N2C | u | n | u | 4.6µM | 0.92µM | 0.58µM
CN(C)c1ccc(CNC(=O)CCCN2C(=O)c3cccnc3Oc3ccc(Cl)cc32)cc1 | n | n | x | x | 18µM | u
COc1ccc(CCC(=O)NCc2ccc3c(c2)CCN3C(=O)c2cccc(C)c2)cc1 | u | n | x | x | 5.8µM | 4.6µM
CCn1c2ccccc2c2cc(/C=C3\C=Cc4ccccc43)ccc21 | n | n | x | x | n | u
CC(=O)c1ccc(Nc2nc(C)cc(C)n2)cc1 | n | n | n | n | n | n
CCCCc1nnc(SCC(=O)NC2CCCCC2)n1C | n | n | n | n | n | n
COc1cc(OC)cc(C(=O)NNC(=S)NC(=O)c2cccnc2)c1 | n | u | n | n | u | 3.66µM
O=C(NCc1cccs1)c1ccccc1[N+](=O)[O-] | n | n | n | n | n | n
Cc1ccc(CNC(=O)c2ccc(-n3cccc3)cc2)cc1 | n | n | n | n | n | n
COc1ccc(OC)c(-c2cnc(OC(C)(C)C)nc2OC(C)(C)C)c1 | u | u | u | 13µM | 20.6µM | 8.2µM
Cc1ccc2c(COC(=O)c3ccccc3Cl)cc(=O)oc2c1 | n | n | n | n | n | n
O=C(Cc1ccccc1)Nc1cc(Cl)ccc1Sc1ccccc1 | n | 18µM | n | n | n | u
C=CCNC(=O)C(=O)NCCOc1ccccc1Cl | 7.31µM | n | u | u | 11.6µM | u
Cc1cccc(OCc2nc3ccccc3c(=O)n2N)c1 | n | n | n | n | u | 29.1µM
Cc1cccc(C(=O)Nc2ccc(S(=O)(=O)N(Cc3ccccc3)c3ccccc3)cc2)c1 | n | u | x | x | u | 10µM
N#C/C(=C\c1ccccc1)C(=O)N(c1ccccn1)C1CCCCC1 | n | n | u | u | u | 18µM
Cc1ccc(CNc2nc3ccc(Cl)cc3n3nnnc23)cc1 | n | n | x | x | n | n
Cc1nc(N2CCOCC2)c2c(C(=O)N(C)Cc3ccccc3)c(C)oc2n1 | x | x | x | x | n | n
COC(=O)Nc1ccc(S(=O)(=O)N2CCC(Cc3ccccc3)CC2)cc1 | n | n | n | n | u | 20.6µM
SMILES | KB-3-1 cytotox | KB-V1 cytotox | HT1080-NT tox | HT1080 IDH1KD tx | TDP1 cell CPT | TDP1 cell noCPT
COc1ccccc1Nc1nc(-c2cccnc2)cs1 | n | u | n | n | u | u
COc1ccc(S(=O)(=O)N(CC(=O)Nc2cccc(C(F)(F)F)c2)c2ccc(C)cc2)cc1 | u | n | x | x | u | 23µM
Cc1ccc(NC(=O)Cn2cc(C(=O)c3cccs3)c3ccccc32)cc1C | u | n | x | x | u | u
O=C(CSc1nnc(-c2cnccn2)n1Cc1ccco1)c1ccc(Cl)cc1 | n | n | n | n | 23.1µM | u
CN1/C(=C\C(=O)Nc2ccc(Cl)cc2)C(C)(C)c2ccccc21 | n | n | n | n | u | u
Cc1cc(C)c(C)c(S(=O)(=O)N2CCN(c3ncnc4sc(C)c(C)c34)CC2)c1C | x | x | n | n | n | u
COc1ccc(CCC(=O)NCc2ccc3c(c2)CCN3C(=O)c2ccc(C)cc2)cc1 | x | x | x | x | u | 21µM
Clc1ccccc1CSc1nncn1NC/C=C/c1ccccc1 | n | 21µM | n | n | u | u
Cc1cc(C)cc(NC(=O)CSc2nc3ccncc3[nH]2)c1 | n | n | n | n | 6.5µM | 16µM
CCOC(=O)C1(CCOC)CCN(Cc2cccc(OCc3ccccc3)c2)CC1 | u | n | n | n | 15µM | 16µM
Cc1cnc(CNc2ncncc2-c2ccccc2CN(C)C)cn1 | x | x | x | x | n | u
CN(CC(=O)Nc1ccc(F)c(F)c1F)C(=O)CCc1nc2sc3c(c2c(=O)[nH]1)CCCC3 | n | n | n | n | n | u
CC(=O)c1ccc(N2CCN(S(=O)(=O)c3ccc4c(c3)C(Cl)(Cl)C(=O)N4)CC2)cc1 | n | n | x | x | x | x
Cc1ncc(CO)c(/C=N/Nc2ccc(C(F)(F)F)cn2)c1O | u | n | n | u | 4.11µM | 3.66µM
Cc1sc(NC(=O)c2ccc(OCC(C)C)cc2)c(C(N)=O)c1-c1ccc(Cl)cc1Cl | n | n | n | n | 9.2µM | 7.3µM
CCCNC(=O)c1ccc(N2CCC3(CC2)CC(c2ccccc2)=NO3)c(NC(=O)c2cccc(OC)c2)c1 | u | n | n | n | u | 13µM
CC(C)C[C@H]1CN(CCCC[C@H]2CNC(=O)C(=O)N2CCc2ccc(O)cc2)C(=O)C(=O)N1Cc1ccccc1 | n | n | n | n | n | n
COC(=O)[C@@]1(Cc2ccc(F)cc2)[C@H]2c3cc(C(=O)N(C)C)n(CCCNc4ncc(C(F)(F)F)cc4Cl)c3C[C@H]2CN1C(=O)c1ccccc1 | u | 18µM | u | u | u | u
CCc1ccc(CNC(=O)c2ccc3c(c2)nc2n3CCOC2)cc1 | n | n | x | x | n | u
Cc1ccc2ncc(C(=O)c3ccc(C)c(C)c3)c(S(=O)(=O)c3ccc(F)cc3)c2c1 | n | u | x | x | 8.2µM | 9.2µM
Cc1ccc2c(c1)N(C(=O)CCC(=O)N1CCN(c3ccccn3)CC1)CC(C)O2 (stereo not drawn) | n | n | n | n | u | u
